Experimental data published in PubChem BioAssay.

Experiment: modulation of C. elegans fzo-1 (AID 1259413);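 further: fzo-1 mutant C. elegans worms in liquid wells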
Details: C. elegans fzo-1 modulator screen, mean read-out; hits give high values; call rule not given here

Mean signal, inactive:
CC(=O)S[C@@H]1CC2=CC(=O)CCC2(C)[C@H]2CCC3(C)[C@@H](CC[C@@]34CCC(=O)O4)[C@H]12 (stereo not given in full) 260
CC(C)C[C@H](NC(=O)[C@@H](COC(C)(C)C)NC(=O)[C@H](Cc1ccc(O)cc1)NC(=O)[C@H](CO)NC(=O)[C@H](Cc1c[nH]c2ccccc12)NC(=O)[C@H](Cc1cnc[nH]1)NC(=O)[C@H]1CCC(=O)N1)C(=O)N[C@H](CCCN=C(N)N)C(=O)N1CCC[C@@H]1C(=O)NNC(N)=O 236
O=C1NC(=O)N(C2CC(O)C(CO)O2)CC1F (stereo not given) 241
CC1(C)O[C@@H]2C[C@H]3[C@@H]4C[C@H](F)C5=CC(=O)C=CC5(C)[C@H]4[C@@H](O)CC3(C)C2(C(=O)CO)O1 (stereo not given in full) 250
CN[C@@H]1[C@H](O)[C@H](NC)[C@H]2OC3(O)C(=O)C[C@@H](C)O[C@H]3O[C@@H]2[C@H]1O (stereo not given in full) 224
CCC(=O)NS(=O)(=O)c1ccc(-c2c(-c3ccccc3)noc2C)cc1 273
CC(=O)NCCCCCCNC(C)=O 268
CC1=C(C/C=C(\C)CCCC(C)CCCC(C)CCCC(C)C)C(=O)c2ccccc2C1=O (stereo not given) 243
CC(=O)OCC(=O)C12OC(C)(C)O[C@@H]1C[C@H]1[C@@H]3C[C@H](F)C4=CC(=O)C=CC4(C)[C@@]3(F)[C@@H](O)CC12C (stereo not given in full) 228
CO[C@H]1O[C@@H]2O[C@@]3(C)CC[C@H]4[C@H](C)CC[C@@H]([C@H]1C)[C@@]24OO3 291
